The values that follow come from PubChem BioAssay (EPA / NIEHS).

Inconclusive results are not listed. Calls of active or inactive are those of the source. Rule for the calls: active = hit-call score of the fitted dose curve at least 0.9, where 1 is the maximum; inconclusive = response in the unintended direction; inactive = score below 0.9.

Oxysterols receptor LXR-beta (Homo sapiens), sequence (P55055 whole entry, looked up, the tested form may be a part): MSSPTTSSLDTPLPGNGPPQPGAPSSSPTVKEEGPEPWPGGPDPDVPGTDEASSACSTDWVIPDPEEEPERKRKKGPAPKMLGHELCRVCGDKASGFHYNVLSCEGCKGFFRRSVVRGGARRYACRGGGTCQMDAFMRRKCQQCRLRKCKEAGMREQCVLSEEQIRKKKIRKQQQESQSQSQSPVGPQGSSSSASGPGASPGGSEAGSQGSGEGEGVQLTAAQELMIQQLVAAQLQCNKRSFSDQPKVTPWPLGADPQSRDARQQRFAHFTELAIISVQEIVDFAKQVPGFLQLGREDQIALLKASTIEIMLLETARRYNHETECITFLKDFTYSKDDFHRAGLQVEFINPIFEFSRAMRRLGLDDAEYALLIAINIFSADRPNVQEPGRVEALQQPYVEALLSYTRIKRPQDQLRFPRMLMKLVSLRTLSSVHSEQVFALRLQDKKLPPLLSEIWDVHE
Hepatocyte nuclear factor 4-alpha (Homo sapiens), sequence (P41235 whole entry, looked up, the tested form may be a part): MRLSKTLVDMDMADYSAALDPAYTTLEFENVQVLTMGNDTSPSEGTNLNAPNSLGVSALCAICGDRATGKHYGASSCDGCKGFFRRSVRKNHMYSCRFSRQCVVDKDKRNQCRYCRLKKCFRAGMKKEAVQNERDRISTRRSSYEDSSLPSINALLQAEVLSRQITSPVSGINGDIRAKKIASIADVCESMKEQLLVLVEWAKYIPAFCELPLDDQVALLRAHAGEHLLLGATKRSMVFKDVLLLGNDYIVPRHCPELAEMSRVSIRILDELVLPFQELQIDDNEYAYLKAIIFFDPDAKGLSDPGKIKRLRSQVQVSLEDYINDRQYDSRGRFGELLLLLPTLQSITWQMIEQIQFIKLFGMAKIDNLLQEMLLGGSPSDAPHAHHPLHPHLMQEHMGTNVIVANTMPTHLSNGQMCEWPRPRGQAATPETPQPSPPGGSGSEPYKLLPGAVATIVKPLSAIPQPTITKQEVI

The target in one test is Oxysterols receptor LXR-beta (Homo sapiens) (UniProt P55055). The test is described as follows: ATG_LXRb_TRANS: Attagene TRANS-FACTORIAL HepG2 Assay for human Liver X Receptor beta (LXRb) (AID 2282981). As to conditions: HepG2 Attagene TRANS GAL4-LXRb reporter, mRNA. The procedure, abridged:
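Gain-of-signal mRNA reporter endpoint, DMSO as negative control. Transiently transfected HepG2 cells carrying the NR-Gal4 chimera and GAL4-UAS reporter units were treated 24 h; transcripts quantified by RT-PCR and capillary electrophoresis fluorescence.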
Consider `CC/C=C\C#N`, for which the outcome was inactive.
Same read-out and setting: for `CCOC(=O)CC(C)C` the value was “inactive”.
`O=C(C=Cc1ccccc1)OCCCc1ccccc1`: the call was inactive.
Still for that read-out and setting: for `CC(=N[Si](C)(C)C)O[Si](C)(C)C` the value was “inactive”; for `CCC=C(C)C=O`, “inactive”; for `[Cu+]`, “inactive”.
For `c1coc(CNc2ncnc3nc[nH]c23)c1`, the outcome was inactive.
On to `CCCOC(=O)CC`, for which the compound was called inactive.
Same read-out and setting: for `CC(C)(C)c1cccc(O)c1` the value was “inactive”; for `CCCc1ccc(O)cc1`, “inactive”.
Same read-out and setting: under `CCCCCC(=O)O[C@]1(C(C)=O)CC[C@H]2[C@@H]3CCC4=CC(=O)CC[C@]4(C)[C@H]3CC[C@@]21C` stands “inactive”; under `CC1=CC(O)CC(C)(C)C1` (configuration not stated), “inactive”; under `CCCCCCOC(C)=O`, “inactive”.
Same read-out and setting: under `CCCC[N+](C)(CCCC)CCCC` stands “inactive”; under `CCCCOC(=O)C(C)OC(=O)CCC` (configuration not stated), “inactive”; under `CC(=O)CC(=O)N(C)C`, “inactive”.
Take `Nc1ccc(N)c([N+](=O)[O-])c1`: the result was inactive.
On the same count and under the same terms, under `NC(=O)c1cnccn1` stands “inactive”; under `CC/C=C\CCOC(=O)C(C)C`, “inactive”.
The same measure, in the same setting: for `CCCCCCC(C)O` (configuration not stated) the value was “inactive”; for `O=C(OCc1ccccc1)c1ccccc1O`, “inactive”.
On the same count and under the same terms, for `CC(=O)c1ccc(C)cc1` the value was “inactive”.
Consider `CC(C)N(c1ccccc1)C(C)C`, for which the compound was classed as inactive.

Another test addresses Hepatocyte nuclear factor 4-alpha (Homo sapiens) (UniProt P41235). The test is described as follows: ATG_HNF4a_TRANS: Attagene TRANS-FACTORIAL HepG2 Assay for human Hepatocyte Nuclear Factor 4 alpha (HNF4a) (AID 2282982). To be noted: HepG2 HNF4a transactivation reporter, mRNA readout. In outline:
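Gain-of-signal mRNA induction, relative to DMSO vehicle, was read after 24 h compound treatment of HepG2 cells bearing transfected GAL4-UAS reporters. Detection used RT-PCR, 6-FAM primer extension and capillary electrophoresis.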
Take `CC/C=C\C#N`: the result was inactive.
The same measure, in the same setting: under `CCOC(=O)CC(C)C` stands “inactive”; under `CC/C=C\CCOC(C)OCC` (configuration not stated), “inactive”; under `O=C(C=Cc1ccccc1)OCCCc1ccccc1`, “inactive”.
Take `CC(=N[Si](C)(C)C)O[Si](C)(C)C`: the result was inactive.
Turning to `CCC=C(C)C=O`, the outcome was inactive.
Still for that read-out and setting: for `[Cu+]` the value was “inactive”; for `c1coc(CNc2ncnc3nc[nH]c23)c1`, “inactive”.
Still for that read-out and setting: for `CCCOC(=O)CC` the value was “inactive”.
Still for that read-out and setting: under `COc1ccc(OC)cc1` stands “inactive”; under `N=C1N=C(N)c2ccccc21`, “inactive”; under `O=C1OC2(c3ccc(O)cc3Oc3cc(O)ccc32)c2ccccc21`, “inactive”.
Take `CCCCCCOC(C)=O`: the call was inactive.
The same measure, in the same setting: for `OCCCO` the value was “inactive”.
For `CCCCOC(=O)C(C)OC(=O)CCC` (configuration not stated), the call was inactive.
The same measure, in the same setting: under `CC(=O)CC(=O)N(C)C` stands “inactive”.
The same measure, in the same setting: for `CC(C)(CO)CO` the value was “inactive”; for `C/C=C(\C)C(=O)OC/C=C(\C)CCC=C(C)C`, “inactive”.
On the same count and under the same terms, under `NC(=O)c1cnccn1` stands “inactive”; under `CC/C=C\CCOC(=O)C(C)C`, “inactive”; under `CCCCCCC(C)O` (configuration not stated), “inactive”.
In the case of `O=C(OCc1ccccc1)c1ccccc1O`, the outcome was inactive.
With `CC(=O)c1ccc(C)cc1`, the compound was classed as inactive.
For `CC(C)N(c1ccccc1)C(C)C`, the compound was called inactive.
